Measurements from the supplement of paper PMC6609913.
Where a name gives a salt, the structure may show the parent alone. ± gives the standard deviation of the averaged measurements. Whole data set: some 1,300 compounds, median “normalised cell viability” near 1, cut for the lowest 2% near 0.14. Only a selection was taken, and the lowest values are over-represented in it overall.

System: V-C8 (BRCA2-deficient hamster cells)
Experiment: normalised cell viability (fraction of plate median); higher = more viable cells (less toxic)
Settings: 5 µM
Procedure, shortened: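 BRCA2-deficient hamster V-C8 cells and BRCA2-restored V-C8 cells were plated in 96-well plates, and library drugs were added 24 h later at 5 μM in 100 μl medium. Exposure lasted 3 days in screen 1 and 6 days in screen 2, next to solvent-only wells. Viability was then read by resazurin assay, median-plate normalised and averaged across triplicate wells.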

Row | SMILES | normalised cell viability (treatment time: 3 days) | normalised cell viability (treatment time: 6 days)
1 | Cc1cc(NS(=O)(=O)c2ccc(N)cc2)no1 [Sulfamethoxazole] | 1.02 ± 0.028 | 0.959 ± 0.076
2 | NC(=O)c1cnccn1 [Pyrazinamide] | 1.12 ± 0.057 | 1.05 ± 0.071
3 | COC(=O)CCc1ccc(OCC(O)CNC(C)C)cc1 (stereo unspecified) [Esmolol hydrochloride] | 1.04 ± 0.077 | 0.939 ± 0.08
4 | C=CCOC(Cn1ccnc1)c1ccc(Cl)cc1Cl (stereo unspecified) [Enilconazole] | 0.93 ± 0.04 | 0.943 ± 0.015
5 | C#C[C@]1(O)CC[C@H]2[C@@H]3CCc4cc(OC)ccc4[C@H]3CC[C@@]21C [Ethynylestradiol 3-methyl ether] | 0.844 ± 0.02 | 0.886 ± 0.17
6 | c1ccc2c(c1)CCCc1cc(NCCN3CCOCC3)nnc1-2 | 0.351 ± 0.016 | 0.496 ± 0.056
7 | CCCC(=O)Nc1ncnc2c1ncn2[C@@H]1O[C@@H]2COP(=O)(O)O[C@H]2[C@H]1OC(=O)CCC [Bucladesine sodium salt] | 0.995 ± 0.021 | 1.04 ± 0.014
8 | CC(C)NCC(O)COc1ccc(CCOCC2CC2)cc1 (stereo unspecified) [Betaxolol hydrochloride] | 0.1577 ± 0.00096 | 0.136 ± 0.014
9 | CN1C2CCCC1CC(NC(=O)c1nn(C)c3ccccc13)C2 (stereo unspecified) [Granisetron] | 0.973 ± 0.092 | 1.03 ± 0.051
10 | CC(CCc1ccc(O)cc1)NCCc1ccc(O)c(O)c1 (stereo unspecified) [Dobutamine hydrochloride] | 1.01 ± 0.031 | 0.976 ± 0.027
11 | O=C1c2c(O)ccc(O)c2C(=O)c2c(NCCNCCO)ccc(NCCNCCO)c21 [Mitoxantrone dihydrochloride] | 0.143 ± 0.0017 | 0.116 ± 0.011
12 | Cc1cc(C2CCCCC2)n(O)c(=O)c1 [Ciclopirox ethanolamine] | 0.207 ± 0.012 | 0.23 ± 0.015
13 | Nc1ccn([C@@H]2CS[C@H](CO)O2)c(=O)n1 [Lamivudine] | 0.147 ± 0.0082 | 0.139 ± 0.012
14 | CCCCc1nc(Cl)c(CO)n1Cc1ccc(-c2ccccc2-c2nnn[nH]2)cc1 [Losartan] | 1.019 ± 0.0051 | 1.052 ± 0.0052
15 | NC1CCN(c2nc3c(cc2F)c(=O)c(C(=O)O)cn3-c2ccc(F)cc2F)C1 (stereo unspecified) [Tosufloxacin hydrochloride] | 1.01 ± 0.048 | 1.08 ± 0.024
16 | CC(=O)OCC(=O)[C@@]1(O)CC[C@H]2[C@@H]3CCC4=CC(=O)CC[C@]4(C)[C@@]3(F)[C@@H](O)C[C@@]21C [Fludrocortisone acetate] | 0.957 ± 0.08 | 1.11 ± 0.041
17 | CC(NCCC(c1ccccc1)c1ccccc1)c1ccccc1 (stereo unspecified) [Fendiline hydrochloride] | 0.197 ± 0.018 | 0.496 ± 0.16

Row | SMILES | normalised cell viability (treatment time: 3 days) | normalised cell viability (treatment time: 6 days)
18 | CCCCC(CC)CNC(=N)NC(=N)NCCCCCCNC(=N)NC(=N)NCC(CC)CCCC (stereo unspecified) [Alexidine dihydrochloride] | 0.124 ± 0.0044 | 0.132 ± 0.0043
19 | O=C1c2cccc(O)c2C(=O)c2c(O)cccc21 [1,8-Dihydroxyanthraquinone] | 0.838 ± 0.065 | 0.78 ± 0.021
20 | CN1CCCCC1CCN1c2ccccc2Sc2ccc([S+](C)[O-])cc21 (stereo unspecified) [Mesoridazine besylate] | 1.07 ± 0.07 | 1.07 ± 0.017
21 | CCc1cccc(CC)c1NC(=O)CN(CC(=O)O)CC(=O)O [Etifenin] | 1.07 ± 0.047 | 1.04 ± 0.043
22 | O=C(O)CCNC(=O)c1ccc(/N=N/c2ccc(O)c(C(=O)O)c2)cc1 [Balsalazide Sodium] | 0.973 ± 0.027 | 0.953 ± 0.13
23 | CC1=Nc2ccc(Cl)cc2S(=O)(=O)N1 [Diazoxide] | 0.95 ± 0.024 | 1.01 ± 0.054
24 | CCCNC(C)(C)COC(=O)c1ccccc1 [Meprylcaine hydrochloride] | 1 ± 0.042 | 1.25 ± 0.47
25 | CNCCC=C1c2ccccc2C=Cc2ccccc21 [Norcyclobenzaprine] | 0.959 ± 0.045 | 0.835 ± 0.035
26 | COC(=O)C1=C(C)NC(C)=C(C(=O)OCC(C)C)C1c1ccccc1[N+](=O)[O-] (stereo unspecified) [Nisoldipine] | 0.889 ± 0.059 | 0.894 ± 0.019
27 | CN[C@@H]1[C@@H](O[C@H]2O[C@H](CO)[C@@H](N)[C@H](O)[C@H]2O)OC2C[C@@H](N)[C@@H](O[C@H]3[C@H](O)[C@@H](O)[C@H](N)C[C@@H]3N)OC2[C@@H]1O (stereo partly specified) [Apramycin] | 0.995 ± 0.057 | 1.03 ± 0.019
28 | Cc1c(N)c(=O)n(-c2ccccc2)n1C [Ampyrone] | 1.01 ± 0.12 | 1.06 ± 0.055
29 | Nc1ccn([C@H]2CC[C@@H](CO)O2)c(=O)n1 [Zalcitabine] | 1.02 ± 0.059 | 1.04 ± 0.044
30 | CCSc1ccc2c(c1)N(CCCN1CCN(C)CC1)c1ccccc1S2 [Thiethylperazine dimalate] | 0.932 ± 0.029 | 1.1 ± 0.35
31 | CO[C@H]1/C=C/O[C@@]2(C)Oc3c(C)c(O)c4c(c3C2=O)C2=NC3(CCN(CC(C)C)CC3)NC2=C(NC(=O)/C(C)=C\C=C\[C@H](C)[C@H](O)[C@@H](C)[C@@H](O)[C@@H](C)[C@H](OC(C)=O)[C@@H]1C)C4=O [Rifabutin] | 0.973 ± 0.096 | 0.876 ± 0.032
32 | CC1(C)[C@@H](OC(=O)CCC(=O)O)CC[C@]2(C)[C@H]3C(=O)C=C4[C@@H]5C[C@@](C)(C(=O)O)CC[C@]5(C)CC[C@@]4(C)[C@]3(C)CC[C@@H]12 [Carbenoxolone disodium salt] | 1 ± 0.041 | 1.15 ± 0.26
33 | C[n+]1ccccc1/C=N/O [Pralidoxime chloride] | 1.03 ± 0.029 | 1.02 ± 0.06
